Experimental data as given in PubChem BioAssay (Tox21).
Records with an inconclusive call do not appear. A number with no mark means an inactive call. Activity calls are given as the source filed them. The call rests on the fitted dose curve; in most records, active means well fitted cell-killing curve with a large enough effect in the repeat runs; inconclusive means weak or mixed curves, or effect the other way; inactive means flat fitted curve, though single readings scatter.

assay: cAMP Responsive Elements (CRE) small molecule antagonists, cell-based qHTS assay: qHTS cell viability counter screen (AID 2060913); details: CRE-bla HEK293T viability, CellTiter-Glo luminescence, 5 h; series mostly up to 92.4 µM; viability change, negative = cytotoxic: at the top concentration; further: nearly all actives have a fitted effect of over 40% in size
Method in brief: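 Viability of NKH477-stimulated (0.25 uM final) CRE-bla HEK293T cells is measured by CellTiter-Glo luminescence following 3 hrs compound exposure at 37 C.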
On the % scale 0 is the no-effect control and ±100 the full control effect.

For `O=[N+]([O-])c1ccc(O)cc1`, which Potency is on record?
The Potency was “inactive”.

With `Cc1cc(C)n(CO)n1` as the compound, how does the “viability change, negative = cytotoxic” value read?
The value was -4.28%.

For `Nc1cc(C(Cl)=C(Cl)Cl)c(S(N)(=O)=O)cc1S(N)(=O)=O`, which “viability change, negative = cytotoxic” value is on record?
Its value is -0.251% [at 42.5 µM].

Which “viability change, negative = cytotoxic” value does the source give for `NC1=NCC2c3ccccc3Cc3ccccc3N12` (stereo not given) here?
The value was -0.301% [at 42.5 µM].

With `CC(S)C(=O)NCC(=O)O` (stereo not given) as the compound, how does the “viability change, negative = cytotoxic” value read?
Its value is 5.94% [at 42.5 µM].

Which Potency does the source give for `CC(O)COc1ccccc1` (stereo not given) here?
The Potency was “inactive”.

Which “viability change, negative = cytotoxic” value does the source give for `CC1(C)O[C@@H]2C[C@H]3[C@@H]4CCC5=CC(=O)CC[C@]5(C)[C@@]4(F)[C@@H](O)C[C@]3(C)[C@]2(C(=O)CCl)O1` here?
Its value is -0.459% [at 42.5 µM].

Which “viability change, negative = cytotoxic” value does the source give for `COc1nc(C)nc(NC(=O)NS(=O)(=O)c2ccccc2OCCCl)n1` here?
Its value is 0.931%.

For `CNS(=O)(=O)c1cc(C(=O)N2CCC(CCN3C4CCC3CC(n3c(C)nc5ccccc53)C4)(c3cccc(F)c3)CC2)c(Cl)cc1F` (stereo not given), which “viability change, negative = cytotoxic” value is on record?
Its value is -14.6%.

Which “viability change, negative = cytotoxic” value does the source give for `CC(=O)N(O)CCCCCNC(=O)CCC(=O)N(O)CCCCCNC(=O)CCC(=O)N(O)CCCCCN` here?
Its value is 1.64% [at 42.5 µM].

For `OCCOCCN1CCN(C2=Nc3ccccc3Sc3ccccc32)CC1`, which Potency is on record?
The Potency was “inactive”.

For `O=C(OC(=O)c1ccccc1)c1ccccc1`, which “viability change, negative = cytotoxic” value is on record?
Its value is -9.24%.

Which Potency does the source give for `O=c1n(CCCN2CCN(c3cccc(Cl)c3)CC2)nc2ccccn12` here?
Its Potency is “inactive”.

For `CC/C(=C(/CC)c1ccc(O)cc1)c1ccc(O)cc1`, which Potency is on record?
The Potency was “inactive”.

With `CCc1c(C)cc(N)c(CC)c1N` as the compound, how does the “viability change, negative = cytotoxic” value read?
Its value is -2.05%.

With `COC(=O)c1cc(Cl)ccc1NS(=O)(=O)C(F)(F)F` as the compound, how does the “viability change, negative = cytotoxic” value read?
The value was -1.51% [at 42.5 µM].

Which “viability change, negative = cytotoxic” value does the source give for `CCCC(C)C` here?
The value was -18.5%.

With `CC12CC3CC(C)(C1)CC(N)(C3)C2` as the compound, how does the “viability change, negative = cytotoxic” value read?
Its value is 5.73% [at 42.5 µM].

Which “viability change, negative = cytotoxic” value does the source give for `CC(COC(=O)c1ccccc1)OC(=O)c1ccccc1` (stereo not given) here?
The value was -3.79%.

Which “viability change, negative = cytotoxic” value does the source give for `CC(=O)Nc1ccc(C)c(Cl)c1` here?
The value was 2.39%.

With `O=P(O)(O)OCC(O)CO` (stereo not given) as the compound, how does the “viability change, negative = cytotoxic” value read?
Its value is 3.94% [at 42.5 µM].

With `CC(=O)Oc1cccc(C)c1` as the compound, how does the “viability change, negative = cytotoxic” value read?
The value was -1.26% [at 42.5 µM].

For `Cc1ccc2nc(-c3ccc(N)cc3)sc2c1S(=O)(=O)O`, which “viability change, negative = cytotoxic” value is on record?
Its value is -0.396% [at 42.5 µM].

Which “viability change, negative = cytotoxic” value does the source give for `OC1CCCCC1c1ccccc1` (stereo not given) here?
The value was 0.598%.

With `CN(C)CCOCCN(C)C` as the compound, how does the Potency read?
Its Potency is “inactive”.

For `Nc1ccc2c(c1)C(=O)c1ccccc1C2=O`, which Potency is on record?
The Potency was “inactive”.

Which Potency does the source give for `Cc1cc(O)c2c(c1)C(=O)c1cc(O)cc(O)c1C2=O` here?
Its Potency is “inactive”.

With `CC1(C)C(C=C(Cl)Cl)C1C(=O)OCc1cccc(Oc2ccccc2)c1` (stereo not given) as the compound, how does the Potency read?
The Potency was “inactive”.

For `CC(CCc1ccccc1)NCC(O)c1ccc(O)c(C(N)=O)c1` (stereo not given), which “viability change, negative = cytotoxic” value is on record?
The value was 0.333%.

For `O=C=NC1CCC(CC2CCC(N=C=O)CC2)CC1` (stereo not given), which “viability change, negative = cytotoxic” value is on record?
Its value is 3.64%.

Which “viability change, negative = cytotoxic” value does the source give for `CCN(CC)c1ccc2c(-c3ccccc3C(=O)O)c3ccc(=[N+](CC)CC)cc-3oc2c1` here?
Its value is -12%.

Which “viability change, negative = cytotoxic” value does the source give for `CC(=O)NCCCS(=O)(=O)O` here?
The value was 11.5% [at 42.5 µM].

With `Nc1nc(-c2ccccc2)c(Br)c(=O)[nH]1` as the compound, how does the “viability change, negative = cytotoxic” value read?
Its value is 6.71% [at 42.5 µM].

With `CC1CCC(C(C)C)C(O)C1` (stereo not given) as the compound, how does the Potency read?
The Potency was “inactive”.

For `Cc1cccc2c1ccc1ccccc12`, which “viability change, negative = cytotoxic” value is on record?
Its value is -10.7%.

Which “viability change, negative = cytotoxic” value does the source give for `C=C(C)c1ccccc1` here?
Its value is 1.87%.

For `CN1CCCC1`, which “viability change, negative = cytotoxic” value is on record?
Its value is 0.051%.

With `C[C@@H]1CN(c2c(F)c(N)c3c(=O)c(C(=O)O)cn(C4CC4)c3c2F)C[C@H](C)N1` as the compound, how does the viability change, negative = cytotoxic read?
Its viability change, negative = cytotoxic is -4.19% [at 18.9 µM].

With `O=S(=O)(O)CO` as the compound, how does the “viability change, negative = cytotoxic” value read?
The value was 3.94%.

For `CC(C)c1ccc2ncccc2c1`, which “viability change, negative = cytotoxic” value is on record?
Its value is 6%.
